Rows were chosen to be rich in hits. Some 12% of all compounds tested hit in one or more screens of this group.
Sm TGR inh = S. mansoni TGR enzyme inhibition | Q962Y6 | purified TGR, DTNB reduction, TNB absorbance 405 nm | Potency, µM (titrated, usually from 114 µM), hits mostly inhibitors | 3% of 360,000 active | AID 485364; active = well fitted inhibition curve with a large enough effect; inconclusive = small, poorly fitted or top-dose-only effect; inactive = no such curve, though single readings can be large or run the other way; note: nearly all actives have a fitted effect of over 60% in size
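TGR 20 nM + NADPH 100 uM (dispensed conc.), cpd preinc 15 min RT; start with NADPH (500 uM addition) then DTNB (15 mM addition). Kinetic TNB absorbance, 405 nm filter. Four-parameter Hill fit across titration.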
Shiga inhibitor = blocks Shiga toxin action in Vero cells. Vero cells, Shiga toxin protein synthesis inhibition reporter. inhibition, % at 38.7 µM. 9.2% of 290,000 active; in the data active = inhibition mostly above about 28%, no sharp cut-off; inactive = mostly below about 43%
Cycloheximide cs = counter-screen for Shiga toxin inhibitors: cycloheximide protein synthesis inhibition; AID 2314; 12% of 300,000 active; max response, %; cell reporter, cycloheximide protein synthesis inhibition counterscreen; in the data active = max response mostly above about 13%, no sharp cut-off; inactive = mostly below about 14%; note: read at 38.3 µM for the half of the compounds with a filed dose
FMDV inh = blocks foot and mouth disease virus; FMDV antiviral cell-based qHTS; Potency, µM (titrated, usually from 57.9 µM), usual class: inhibitors; 1.2% of 410,000 active; calls by dose curve; tested in HEK293T cells; note: read-out not given here; nearly all actives have a fitted effect of over 45% in size
A number is an active result; . = inactive; ? = inconclusive; / = no result given; [ ] = dose if it differs, or a comment.

SMILES	Sm TGR inh	Shiga inhibitor	Cycloheximide cs	FMDV inh
COc1ccc(CNC(=O)CCC2N=C3c4ccccc4N=C(SCc4ccc(F)cc4)N3C2=O)cc1 (centres undefined)	.	/	/	.
Cc1ccccc1C(=O)OCc1cc(=O)n2nc(C3CCCCC3)sc2n1	.	/	/	.
Cc1ccc(NC(=O)c2nc(S(=O)(=O)Cc3ccccc3C)ncc2Cl)cc1C	11µM	39	37	40µM
COc1ccc(OCc2nc(N)nc(Nc3ccc(C)cc3)n2)cc1	.	.	15	.
S=c1[nH]nc(-c2ccc(Cl)cc2Cl)n1-c1ccc2c(c1)OCCO2	.	46	21	.
CCOc1ccc2[nH]c(=O)c(C(c3nnnn3Cc3ccco3)N3CCCC(C)C3)cc2c1 (centres undefined)	11.2µM	.	.	.
C(=C\c1nc(N2CCCCCC2)c2ccccc2n1)/c1ccccc1	.	36	23	40µM
COc1cccc(/C=C2/CCC(CN(C)C)C2=O)c1 (centres undefined)	/	/	/	25µM
O=c1oc2cc(OCc3nn[nH]n3)ccc2c2c1CCCC2	.	.	.	.
COc1ccccc1/C=N/NC1=NCCCCC1	.	.	.	/
Nc1nc(-c2ccc(Oc3ccccc3)cc2)cs1	.	53	39	.
CCN(CC)C(=O)c1sc2c(c1C)c(=O)n(Cc1ccccc1)c(=O)n2Cc1c(C)cc(C)cc1C	.	/	/	.
COC(=O)C1=C(c2ccccc2)c2ccccc2S(=O)(=O)N1CC(=O)Nc1ccc(OC)cc1OC	.	/	/	.
CCOC(=O)c1c(C)[nH]c(C(=O)C(Cc2ccccc2)N(C)C)c1C (centres undefined)	.	.	20	.
O=C(Nc1ccccc1)Nc1ccc(Nc2ccccc2)cc1	/	/	/	.
COc1ccc(CNC(=O)c2ccncc2)cc1	.	.	.	.
COc1ccc(NC(=O)/C(C#N)=C/c2ccc[nH]2)c(OC)c1	.	.	.	.
NC(=O)c1ccccc1OCC(=O)N1CCCc2ccccc21	.	74	26	.
COc1ccc(CNCc2cn(-c3cccc(F)c3)nc2-c2ccc(C)o2)cc1	.	.	11.3	.
Cc1c(Cl)cccc1NC(=O)CNC(=O)CCS(=O)(=O)c1ccc(F)cc1	45µM	/	/	.
CCN(c1ccccc1)S(=O)(=O)c1ccc(Cl)c(NC(=O)COC(=O)c2cc(O)c3ccccc3c2O)c1	3.5µM	36	12	/
C=C1C(=O)C23C(O)C1CCC2C12CCCC(C)(COC(C)=O)C1C(O)C3(O)OC2 (centres undefined)	/	/	/	3.5µM
COc1ccc(-c2c(NC(=O)c3ccco3)n(C)c3ccccc3c2=O)cc1	.	.	.	.
OCCCCCN=c1cc(-c2ccccc2)oc2ccc(Cl)cc12	.	85	45	.
Cc1ccc(C(=O)O/N=C(\N)c2cccc([N+](=O)[O-])c2)cc1	.	69	39	.
SMILES	Sm TGR inh	Shiga inhibitor	Cycloheximide cs	FMDV inh
CCC(=O)NC(c1ccc(C)cc1)c1cc([N+](=O)[O-])c2cccnc2c1O (centres undefined)	.	.	.	?
Nc1ccc(C(=O)N/N=C/c2c[nH]c3ccccc23)cc1	.	.	29.2	.
COc1ccc2c(c1)OC/C(=C\c1ccc(OC)c(O)c1)C2=O	/	/	/	.
COc1cc(NC(=O)c2cc3sccc3n2C)cc(OC)c1	.	81	30	.
CSc1cccc(NC(=O)C2CCN(S(=O)(=O)c3ccc4c(c3)CCCN4C(=O)C3CCC3)CC2)c1	.	/	/	.
Brc1ccc(C2=CC(c3cccs3)n3ncnc3N2)cc1 (centres undefined)	22.4µM	.	.	.
CCCC[C@]12Cc3cc(C#N)ccc3C(O1)c1c(cc(C)n(Cc3ccccc3)c1=O)O2	.[22.9 µM]	.	.	/
CC(=O)N1c2ccc(S(=O)(=O)NCC3CCC(C(=O)Nc4cccc(C)c4C)CC3)cc2CC1C (centres undefined)	.	/	/	?
CCCCN1CCc2nc(Nc3ccc(OC)cc3OC)ncc2C1	.	/	/	.
O=C(N/N=C/c1ccoc1)c1ccccc1	.	61.2	36.7	.
CCCCCC/C=C/c1ccc(OC)c(C2C3C=CCC(C)C3C(=O)N2Cc2ccccc2)c1 (centres undefined)	/	.	.	/
NC(=S)N/N=C/c1c[nH]c2ccccc12	.	.	.	.
O=C(Cc1cccs1)OCC(=O)c1ccco1	25µM	.	.	.
Cc1cc(NC(=O)CSc2nnc(-c3ccccc3)n2Cc2ccco2)no1	.	.	.	.
COc1ccc(CNC(=O)c2cc(C3CC3)on2)cc1	.	.	25	.
Cc1n[nH]c(C)c1CCOc1ccc(C(C)C)cc1	.	49	.	.
COCC(=O)Nc1nnc(C2CCCCC2)s1	.	53	20	.
CC(C)(C)c1ccc(C(=O)NNC(=S)NC(=O)c2cccnc2)cc1	.	53	24	.
CCOC(=O)C1C2C=CC3(CN(Cc4cccs4)C(=O)C13)O2 (centres undefined)	.	.	.	.
Clc1nc(-c2ccccc2)cc(-c2ccccc2)n1	.	.	17	.
c1ccc(-c2noc(C34CC5CC(CC(C5)C3)C4)n2)nc1	.	100	34	.
O=C(Nc1ccc(NC(=O)C2CC2)cn1)c1ccccc1Cl	.	50	33	.
COc1ccccc1N1CCN(/N=C/c2ccccc2C(=O)O)CC1	.	28.4	17.2	.
O=c1c(-c2ccc(F)cc2)nc2cnc(N3CCOCC3)nc2n1C1CC1	/	/	/	.
COCCNC(=O)CCCn1c(=O)[nH]c2ccsc2c1=O	.	/	/	.
SMILES	Sm TGR inh	Shiga inhibitor	Cycloheximide cs	FMDV inh
O=C(CSc1n[nH]c(=O)n1C1CC1)c1ccc(F)cc1	.	.	13	.
COc1ccc(NC(=O)Cn2c(SCc3c(F)cccc3Cl)nc3ccncc32)cc1OC	.	/	/	.
NC(=O)c1c(NC(=O)c2ccccc2)sc2c1CCN(Cc1ccccc1)C2	.	.	13	.
COc1ccc(C=C2C(=O)NC(=S)NC2=O)cc1OC	/	/	/	.
CCN(C(=O)c1cn(CC(C)C)c(=O)c2cc(OC)c(OC)cc12)c1cc(OC)ccc1OC	.	/	/	.
COc1ncc2nc(-c3ccc(F)cc3)c(=O)n(Cc3ccc(F)cc3)c2n1	/	/	/	.
Cc1cccc(CNC(=O)c2ccc3c(c2)N(C)CCS3)c1	.	.	.	.
CCCCN(CCCC)S(=O)(=O)c1ccc(C(=O)Nc2sc3c(c2C(N)=O)CCN(CC)C3)cc1	.	/	/	.
O=c1c(-c2ccccc2)c(O)nc2ccccn12	.	.	.	/
Cc1ccc(NC(=O)/C(C#N)=C/c2cccs2)c(C)c1	.	100.8	50.0	.
COc1ccc(/C=N/Nc2ncc(-c3ccccc3)cn2)c(OC)c1	.	.	.	.
CCOC(=O)C(=O)Nc1cccc(C(=O)OCC)c1	.	.	.	.

Assay outcomes deposited in PubChem BioAssay by National Center for Advancing Translational Sciences (NCATS).
